From PubChem BioAssay
In the library only some 13% were active in any assay of this set; here they are far more common.
USP30 block = inhibitors of human USP30 deubiquitinase; Q70CQ3; purified USP30, Ub-rhodamine cleavage fluorescence; inhibition, % at 25 µM; 47,000 compounds, 5.3% hits
USP10 inh = blocks human USP10 ubiquitin-rhodamine cleavage | Q14694 | purified USP10, Ub-rhodamine fluorescence, 60 min | inhibition, % at 20 µM | 47,000 compounds, 1.1% hits | AID 1645856
USP17 block = human USP17-like deubiquitinase inhibition; purified USP17, Ub-rhodamine cleavage fluorescence, 3 h; inhibition, % at 50 µM; 47,000 compounds, 6.5% hits
USP8 inh = blocks human USP8 ubiquitin-rhodamine cleavage; purified USP8, Ub-rhodamine cleavage fluorescence, 30 min; 47,000 compounds, 4.2% hits; inhibition, % at 20 µM; AID 1645853
USP28 inh = inhibitors of human USP28 deubiquitinase; Q96RU2; purified USP28, Ub-rhodamine cleavage fluorescence, 30 min; inhibition, % at 25 µM; 47,000 compounds, 3% hits
A number is an active result; n = inactive; x = not tested or not shown. Cut-off read from the data, not from the text of the source: active = inhibition above about 30%; inactive = the rest.

SMILES	USP30 block	USP10 inh	USP17 block	USP8 inh	USP28 inh
COc1ccc(COc2ccc3c(C)c(CC(=O)N4CC[C@@]5(O)CCCC[C@H]5C4)c(=O)oc3c2)cc1	52	62	46	34	n
COc1cccc(NC(=O)c2oc3ccccc3c2NC(=O)COc2cccc(OC)c2)c1	n	35	n	n	n
CCOc1cc(C2Nc3ccccc3C(=O)N2c2ccc3c(c2)OCO3)ccc1O (stereo unspecified)	n	n	n	31	n
COc1ccc(-n2cc(C(=O)NC(C)c3ccc4c(c3)OCCO4)c3ccccc3c2=O)cc1 (stereo unspecified)	36.0	n	n	n	n
O=C1OCC2=C1C(c1ccc(F)cc1)CC(=O)N2c1cccc(F)c1 (stereo unspecified)	n	n	n	n	n
Nc1c(-c2ccccc2)c(COc2ccccc2)nn1-c1nc2ccccc2s1	n	n	n	n	n
CN(Cc1ccc2c(c1)OCO2)C(=O)Cn1cnc2sc(-c3ccccc3)cc2c1=O	n	n	n	55.0	n
FC(F)(F)c1cnc(/C=C/Nc2ccccc2Oc2ccccc2)c(Cl)c1	n	n	n	n	n
CC(NC(=O)COc1ccccc1)c1nc(-c2ccc(Cl)cc2)no1 (stereo unspecified)	n	n	n	n	n
CCOc1cc2[nH]c(=O)n(CCC(=O)NCCc3ccc(OC)c(OC)c3)c(=O)c2cc1OCC	n	n	n	n	n
O=C(CCn1c(=O)c2ccccc2n(Cc2ccccc2F)c1=O)NCc1ccco1	n	39	n	n	n
Cc1ccc(NC(=O)c2cc3c(s2)CCC3)cc1	n	n	48.8	48.7	37.1
COc1ccc(CC(=O)N2CCc3nc(N4CCCCC4)[nH]c(=O)c3C2)cc1	n	n	n	n	n
CCCCc1nc(SCC(=O)N2CCc3ccccc32)c2c(=O)n(C)c(=O)n(C)c2n1	n	n	n	n	n
COc1cc2c(=O)c(C(=O)c3ccc(F)cc3)cn(CC(=O)Nc3ccc(F)cc3)c2cc1OC	n	n	32.7	n	n
COc1ccc(NC(=O)COc2cc(C)nc(-c3ccc(C)cc3)n2)c(OC)c1	58	30	63	46	n
CCOC(=O)N1CCC(=O)N(CC)C[C@H]2CN(C)c3ccccc3[C@@H]21	n	n	n	n	n
O=C(Cn1c(=O)[nH]c2ccccc2c1=O)NCc1ccccc1Cl	n	n	40	55	n
Cc1ccc(Sc2ccc(C#N)cc2NC(=O)c2ccccc2C)cc1	41	n	n	n	n
COc1ccc(Nc2nc(N3CCCC3)nc3c2cnn3C)cc1	39	n	49	n	n
CCOC(=O)c1ccc(N2CCN(CC)CC2)c(NC(=O)Cc2ccccc2)c1	n	n	n	n	n
Cc1cc(C)n(-c2ccc(C(=O)Nc3cccc(S(=O)(=O)N4CCCC4)c3)cc2)n1	74	n	n	n	69
O=C(NC1CC1)c1nc(C(=O)N2CCN(c3ccccc3)CC2)cs1	n	n	n	n	n
COc1ccc(CCNC(=O)[C@@H](NC(=O)N2CCn3c2nc2ccccc23)C(C)C)cc1OC	n	n	n	n	n
COc1cc2c(cc1OC)C(c1ccncc1)N(Cc1cnc(N)nc1)CC2 (stereo unspecified)	n	n	n	n	n
SMILES	USP30 block	USP10 inh	USP17 block	USP8 inh	USP28 inh
O=c1[nH]c(=O)c2cccc(O)c2o1	n	n	n	n	n
CN(C(=O)c1cccc2cccnc12)c1nc2c(s1)CCc1occc1-2	n	n	69.2	63.8	n
Cc1nc(N2CCOCC2)ncc1-c1cc(=O)[nH]c(NCCc2ccccc2)n1	34	n	n	n	n
Cn1cc(-c2cnc(NCc3ccccc3)nc2)cc1C(=O)NCc1cccnc1	n	n	n	n	n
Cc1cc(C)n(CC(=O)Nc2ccc(F)cc2)c1-c1nc(C(C)C)no1	n	n	x	n	n
COc1ccc(C(=O)Nc2cc(-c3cccnc3)no2)cn1	n	n	n	n	n
COc1ccc(NC(=O)c2ccc(Nc3nnc(C)c4ccccc34)cc2)cc1	n	n	n	n	66
Cc1nc(N2CCCC2)ncc1-c1cc(=O)[nH]c(N2CCc3ccccc3C2)n1	n	n	78	n	n
O=C(Nc1ccc(-n2cccc2)c(Cl)c1)c1cccc([N+](=O)[O-])c1	n	n	n	n	n
COc1ccc(S(=O)(=O)NCCC(=O)N2CCCC(c3nnc4ccccn34)C2)cc1 (stereo unspecified)	n	n	n	n	n
O=C(NCCc1c[nH]c2ccccc12)C(=O)Nc1cccc2ncccc12	n	n	41.6	n	n
Cc1cccc(NC(=O)NCCn2cnc3cc(C(=O)N(C)C)ccc32)c1C	n	n	n	n	n
Nc1ccccc1SCc1noc(-c2cccs2)n1	n	n	n	n	73
O=C(Nc1ccccc1)N1CCCC1c1nc(-c2cccc(Cl)c2)no1 (stereo unspecified)	n	n	n	n	n
O=C(Nc1ccc(-n2cccc2)cc1)c1cccc([N+](=O)[O-])c1	37	n	n	31	n
CC(=O)N1CCN(Cc2cc3c(C)nn(-c4ccc(F)cc4)c3[nH]c2=O)CC1	n	n	n	n	n
Cc1ccc(OCc2nc3ccccc3n2CC(=O)Nc2ccc(C(F)(F)F)cc2)cc1	38	n	n	n	n
Cc1cc(C)cc(N2CC(C)Cn3c2nc2c3c(=O)n(CC(=O)OCc3ccccc3)c(=O)n2C)c1 (stereo unspecified)	n	n	n	n	n
COc1ccc(CC(=O)N2CCC(c3[nH]nc4nccnc34)CC2)cc1	n	n	n	n	n
Cc1cc(C(=O)NC2CCN(Cc3ccccc3)CC2)c2cccc(C)c2n1	n	n	n	n	n
CCn1c(=O)c(CCC(=O)NCc2ccccc2)nc2c(C)nn(-c3ccccc3)c21	n	n	n	n	n
CCOc1ccc2nc(NC(=O)CCS(=O)(=O)c3ccc4c(c3)CCN4C(C)=O)sc2c1	n	n	n	n	n
N#Cc1ccc(C(=O)Nc2ccc([C@H]3OCC(=O)N[C@@H]3CO)cc2)cc1	34.7	n	32.7	n	n
CS(=O)(=O)N1CCCc2cc(C(=O)Nc3ccc(Oc4ccccc4)cc3)ccc21	n	n	n	n	54
N#Cc1ccc(Cl)cc1NC(=O)COC(=O)c1n[nH]c2ccccc12	n	n	n	34	n
COc1ccccc1NC(=O)N(CCCN1CCOCC1)Cc1cc2cc(C)cc(C)c2[nH]c1=O	n	n	n	n	n
